High-throughput results from PubChem BioAssay.
Sampled rows, rich in hits. Any-hit rate of the full collection: about 3.2%.
TsaE inh: qHTS Assay for Inhibitors of YjeE; purified YjeE enzyme, qHTS inhibition assay; Potency, µM; hit rate 0.05% among 71,000; AID 605, 2007
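Purified YjeE (10 uM) with BODIPY Texas Red-labeled ADP probe (2 uM); compounds pin-transferred, 15 min at room temperature. Binding inhibition read as decreased fluorescence polarization; ADP titration as control.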
Pol III holo inh: qHTS Assay for Inhibitors of DNA Polymerase III Holoenzyme System; reconstituted DNA polymerase III holoenzyme replication, biochemical; Potency, µM (doses to about 57.1 µM); hit rate 0.25% among 71,000
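Reconstituted *E. coli* holoenzyme (0.35 nM Pol III, 1 nM beta, 154 nM SSB, 2 nM primase) was preincubated with compound for 15 min at RT. Synthesis on 1.4 nM ssM13Gori ran 35 min, then was stopped with PicoGreen/EDTA and read as dsDNA fluorescence.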
ERK AVP inh: qHTS Assay for Inhibitors of the ERK Signaling Pathway using a Homogeneous Screening Assay | HEK293-V1b, vasopressin-stimulated pERK AlphaScreen | Potency, µM (series often up to 57.5 µM), actives largely listed as inhibitors | hit rate 0.99% among 72,000; also: nearly all actives have a fitted effect of over 55% in size
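V1b-HEK293 cells; cpd 30 min 37C; 25 nM vasopressin 5 min; lyse 10 min; AlphaScreen beads 5 hr RT. Normalized to DMSO basal and 25 nM vasopressin; AC50 by Hill fit.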
Tau fil binding: qHTS Assay for Tau Filament Binding; Microtubule-associated protein tau (Homo sapiens), P10636; recombinant tau filaments, thioflavin S fluorescence, 15 h; filaments grown with octadecylsulfate alongside compound; Potency, µM (series often up to 57.1 µM); hit rate 2% among 71,000; AID 596, 2007;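 also: actives lower thioflavin S fluorescence by blocking filaments or displacing dye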
Target sequence (P10636 whole entry, looked up): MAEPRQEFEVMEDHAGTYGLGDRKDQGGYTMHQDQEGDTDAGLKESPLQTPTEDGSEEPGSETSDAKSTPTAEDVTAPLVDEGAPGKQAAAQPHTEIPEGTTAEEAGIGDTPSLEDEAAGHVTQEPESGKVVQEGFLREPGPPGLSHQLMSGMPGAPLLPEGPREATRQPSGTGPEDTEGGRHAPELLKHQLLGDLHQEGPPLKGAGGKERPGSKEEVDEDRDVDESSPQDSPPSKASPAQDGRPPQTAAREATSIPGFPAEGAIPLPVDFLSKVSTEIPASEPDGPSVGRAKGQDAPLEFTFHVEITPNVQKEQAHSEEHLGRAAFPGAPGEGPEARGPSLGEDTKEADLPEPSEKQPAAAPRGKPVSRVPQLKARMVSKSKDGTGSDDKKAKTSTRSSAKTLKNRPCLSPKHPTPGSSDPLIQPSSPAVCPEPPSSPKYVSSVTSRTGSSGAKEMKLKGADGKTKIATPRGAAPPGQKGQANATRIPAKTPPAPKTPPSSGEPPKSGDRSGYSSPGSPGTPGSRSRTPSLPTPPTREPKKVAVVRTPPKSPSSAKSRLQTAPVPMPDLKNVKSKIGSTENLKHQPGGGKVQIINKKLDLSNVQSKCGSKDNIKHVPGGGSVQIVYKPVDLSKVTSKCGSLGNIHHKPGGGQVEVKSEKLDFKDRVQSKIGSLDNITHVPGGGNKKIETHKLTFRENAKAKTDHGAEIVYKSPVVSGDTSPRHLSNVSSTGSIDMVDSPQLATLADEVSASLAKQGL
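His-tagged recombinant human tau (exons 2, 3 and 10 included), 1 uM, was induced to fibrillize by 30 uM sodium octadecylsulfate with compound present. After 15 h at 37 C, thioflavine S fluorescence (ex 450, em 510 nm) was read.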
p53ts 39C kill: qHTS Screen for Compounds that Selectively Target Cancer Cells with p53 Mutations: Cytotoxicity of p53ts Cells at the Nonpermissive Temperature | hit rate 1.5% among 130,000 | H1299-p53A138V viability at 39C, ATP luminescence, 24 h | Potency, µM (top dose mostly 46.1 µM), most hits filed as cytotoxic; also: nearly all actives have a fitted effect of over 55% in size
p53ts 32C kill: qHTS Screen for Compounds that Selectively Target Cancer Cells with p53 Mutations: Cytotoxicity of p53ts Cells at the Permissive Temperature. H1299-p53A138V at 32C, ATP luminescence viability, 24 h. Potency, µM (titrated, usually from 46.1 µM), usual class: cytotoxic. hit rate 0.93% among 130,000; also: nearly all actives have a fitted effect of over 55% in size
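ATP-content luminescence (ATPlite) read-out after 24 h compound exposure at 32C in H1299-p53A138V cells (600/well). Tested up to 46 uM. Normalized to DMSO (0%) and 100 uM tamoxifen (100% killing); Hill-fit AC50.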
Of the large screens only hits and unclear results are named; the others gave an inactive call. Calls follow the shape of the dose curve; as a rule, active = well fitted curve in the direction sought with a large enough effect; inconclusive = small, poorly fitted or top-dose-only effect, or another doubt; inactive = no such curve, though single readings can be large; an effect the other way counts as inactive or inconclusive.

N[C@@H](Cc1ccc(O)c(I)c1)C(=O)O	none (no result: TsaE inh, Pol III holo inh, Tau fil binding)
COc1cccc(-c2cc(C(=O)Nn3cnnc3)c3ccccc3n2)c1	p53ts 39C kill 5.01µM, p53ts 32C kill 3.98µM
Nc1ccc(-c2n[nH]c(=O)c3ccccc23)cc1N	Tau fil binding 15.8µM
O=C(NCc1ccccc1)c1ccco1	none (no result: TsaE inh, Pol III holo inh, ERK AVP inh, Tau fil binding)
N#Cc1c(-n2ncnc2-c2cccc(Br)c2)sc2c1CCCCC2	none (no result: TsaE inh, Pol III holo inh, ERK AVP inh, Tau fil binding)
COc1ccc(N2CCN(C(=O)C(Cc3ccccc3)n3cccc3)CC2)cc1 (stereo not given)	ERK AVP inh 25.1µM, Tau fil binding 12.6µM
COc1cccc(-c2cc(NCc3ccc(OC)cc3OC)ncn2)c1	none
Oc1c(CN2CCN(c3ccccc3)CC2)cc(Br)c2cccnc12	Tau fil binding inconclusive, p53ts 39C kill inconclusive
CC(C)CNC(=O)NC1C(NC(=O)NCC(C)C)N(C)C(=O)N1C (stereo not given)	p53ts 39C kill 6.3µM, p53ts 32C kill 5µM
C[C@H](O)CO[C@H]1[C@H]2O[C@H]3[C@H](O)[C@@H](O)[C@@H](O[C@H]4[C@H](O)[C@@H](O)[C@@H](O[C@H]5[C@H](O)[C@@H](O)[C@@H](O[C@H]6[C@H](O)[C@@H](OC[C@H](C)O)[C@@H](O[C@H]7[C@H](O)[C@@H](OC[C@H](C)O)[C@@H](O[C@H]8[C@H](O)[C@@H](O)[C@@H](O[C@@H]([C@@H]1O)[C@@H](CO)O2)O[C@@H]8CO)O[C@@H]7CO)O[C@@H]6CO)O[C@@H]5CO)O[C@@H]4CO)O[C@@H]3CO	Tau fil binding inconclusive
CC(C)(C)NCc1cccn1-c1sc2c(c1C#N)CCCC2	none
CCOC(=O)c1cc(-c2ccco2)nc2c1c(C)nn2CCC#N	Tau fil binding 16µM
CCCCn1c(=O)c2oc3ccccc3c2n(CC(=O)Nc2cccc(Cl)c2C)c1=O	none (no result: TsaE inh, Pol III holo inh, ERK AVP inh, Tau fil binding)
Oc1ccc(Nc2nc(N3CCCC3)c3ccccc3n2)cc1	Pol III holo inh 32µM, ERK AVP inh 32µM, p53ts 39C kill inconclusive, p53ts 32C kill inconclusive
Cc1cc(N)ccc1-n1c(C)ccc1C	Tau fil binding 25.1µM
COc1ccc(CCNc2nc(SCc3ccccc3F)nc3ccccc23)cc1OC	none (no result: TsaE inh, Pol III holo inh, ERK AVP inh, Tau fil binding)
CCCCOc1ccccc1C1CC(=O)Nc2cc(C)c(C)cc21 (stereo not given)	p53ts 39C kill 10µM (no result: TsaE inh, Pol III holo inh, ERK AVP inh, Tau fil binding)
CCOC(=O)c1cc(-c2ccc3c(c2)OCCO3)nc2c1c(C)nn2CCC#N	none
CCC(C)NC(=O)NC1C(NC(=O)NC(C)CC)N(C)C(=O)N1C (stereo not given)	none (no result: TsaE inh, Pol III holo inh, ERK AVP inh, Tau fil binding)
CCCCCCCC[N+](CCCCCCCC)(CCCCCCCC)CCCCCCCC	TsaE inh inconclusive, p53ts 39C kill 15.8µM, p53ts 32C kill inconclusive
COc1cccc(-c2cc(C(=O)N3CCN(c4ncccn4)CC3)c3ccccc3n2)c1	ERK AVP inh inconclusive, p53ts 39C kill inconclusive, p53ts 32C kill 12.6µM
CC(=O)N1CCC2(CC1)CCN(c1ncccn1)CC2	none
Cc1nc(NCCc2cnc[nH]2)c2oc3ccccc3c2n1	none
COc1ccc(CCNc2ncnc3c2c(-c2ccccc2)cn3-c2ccc(F)cc2)cc1OC	none (no result: TsaE inh, Pol III holo inh, ERK AVP inh, Tau fil binding)
O=C(c1cc(-c2ccncc2)nc2ccc(Br)cc12)N1CCN(c2ccccn2)CC1	Tau fil binding 31.6µM
CCCC(=O)N1CCN(c2ccc(NC(=O)c3cc4ccccc4o3)cc2Cl)CC1	ERK AVP inh 7.94µM, p53ts 39C kill 15.8µM, p53ts 32C kill inconclusive
CC(C)(C)C1CCc2nc(NC(=O)c3cccc(Cl)c3)sc2C1 (stereo not given)	p53ts 39C kill inconclusive (no result: TsaE inh, Pol III holo inh, ERK AVP inh, Tau fil binding)
